The source made the active and inactive calls. How the source made its calls: active means hit-call score of the fitted dose curve at least 0.9, where 1 is the maximum; inactive means score below 0.9.

Read-out in this test: DNA damage-inducible transcript 3 (DDIT3), DDIT3 (gene 1649)
Put plainly: LTEA_HepaRG_DDIT3: Life Technologies and Expression Analysis (LTEA) Assay for DNA damage-inducible transcript 3 (DDIT3) using HepaRG (AID 2283488). As to conditions: mRNA level, 48 h; actives raise or lower the signal. As to the method:
LTEA_HepaRG is a cell based, multiplexed-readout assay that uses HepaRG, a human liver cell line, with measurements taken at 48 hours after chemical dosing on a 96-well plate.LTEA_HepaRG_DDIT3 is one of 102 assay component(s) measured in the LTEA HepaRG cell culture assay. It is a marker of Oxidative Stress.Data from the assay component LTEA_HepaRG_DDIT3 was analyzed into 1 endpoint. This assay endpoint, LTEA_HepaRG_DDIT3, was analyzed with bidirectional fitting relative to DMSO as the negative control and baseline of activity. Using a type of inducible reporter, measures of mRNA induction for gain or loss-of-signal activity can be used to understand regulation of transcription factor activity. To generalize the intended target to other relatable targets, this assay endpoint is annotated to the dna binding intended target family, where the subfamily is basic leucine zipper.
A total of 1060 chemcials from the ToxCast library were tested in eight-point concentration-response experiments. Cell culture and cytotoxicity assays were conducted at Thermo Fisher Scientific's Custom Services facility (Madison, WI). A single lot of human HepaRG cells (Thermo Fisher Scientific, Frederick, MD) was used for the cell culture experiments. 96-well format collagen type I coated plates of human HepaRG cells were prepared using established methods. Briefly, cryopreserved HepaRG cells were thawed, plated at a density of approximately 100,000 cells/well in HepaRG Thaw, Plate, and General Purpose media (HPRG770, Thermo Fisher Scientific), and incubated for 48 hours. 0.5% DMSO was selected as vehicle control to balance the requisite need of DMSO in HepaRG cultures to maintain differentiation (for example, baseline metabolism, proportions of hepatocytes vs. cholangiocytes), while enabling further hepatic receptor pathway activation (for example, PXR and CAR) in response to chemical exposure. 48 hours after plating, the culture medium was replaced with HepaRG Serum-Free Incudtion Media. Cells were exposed to each test chemical in duplicate and maintained in CO2 incubators for another 48 hours. Chemical plates were thawed to room temperature and 200x concentrations of treatment groups were prepared. 8-point conentration-reponse curves were made with the highest exposure at 100 uM, followed by half-log dilutions, all in 0.5% DMSO. Each test plate contained variouse controls, induction positive controls (1mM phenobarbital), cytotoxicity positive controls ([…] aflatoxin B1), vehicle controls (0.5% DMSO), and total lysis controls (0.5% DMSO). Cell morphology images were taken using an Essen IncuCyte FLR automated microscope, with six 96-well plates imaged in about 24 minutes. Images were captured and exported and JPEG files. Spent culture media was transfered to black-well plates for the LDH assay, and remaining media was sorted at -80 C for later use. Cells were treated with RLT buffer and frozen until shipped for gene expression analysis. Total RNA was isolated from the cell suspension in 75 uL of Buffer RLT (Qiagen, Germantown, MD 20874) by Quintiles/Expression Analysis (Durham, NC) using a custom isolation procedure. Total RNA from each plate well was transferred to a preamplification plate. Fluidigm's 96.96 Dynamic ArrayTM (Fluidigm, Amsterdam, the Netherlands) technology was used for gene expression analyses by quantitative reverse transcription polymerase chain reaction (qRT-PCR, performed by Quintiles/Expression Analysis, Durham, NC)89. Standard TaqManTM Assays (Applied Biosystems/ThermoFisher Scientific, Foster City, CA) were used to assess the expression of 93 genes selected based on their selectivity and sensitivity to important hepatic receptors known to be modulated by environmental chemicals; importance in human hepatocyte functionality; and hepatotoxicity. […]
For `CCCCCCCCCCCCCCO`, the compound was classed as inactive.
As a reminder, the AC50 is the concentration giving half of the maximal activity seen. Regarding `CCCOc1ccc(S(=O)(=O)N2CCN(CC)CC2)cc1-c1nc2c(CC)n(Cc3ccccn3)nc2c(=O)[nH]1`, the AC50 is 69.6 µM (active).
Take `CCCC(CCC)C(=O)O`: the result was inactive.
With `CCCCCCOC(=O)CC(CC(=O)OCCCCCC)(OC(=O)CCC)C(=O)OCCCCCC`, the result was inactive.
With `COc1cc2c(c(OC)c1OC)-c1ccc(OC)c(=O)cc1[C@@H](NC(C)=O)CC2`, the outcome was inactive.
Same read-out and setting: with `CCCCOC(=O)c1ccccc1` the entry was “inactive”; with `c1ccc2cc3ccccc3cc2c1`, “inactive”; with `CCCCCCCCCC`, “inactive”.
As to `CC(C)CC(C)O` (stereo not given), the compound was called inactive.
On to `c1ccc(C(O[C@@H]2CCCN(CCc3ccc4c(c3)OCO4)C2)c2ccccc2)cc1`, for which the concentration at half-maximal activity (AC50) was 63.6 µM (active).
Regarding `CCc1cccc(CC)c1N`, the result was inactive.
As to `NC(N)=O`, the call was inactive.
For `CCCCCCCCN(C)C`, the outcome was inactive.
For `Cc1ccc(S(=O)(=O)NC(=O)NN2CCCCCC2)cc1`, the call was inactive.
Regarding `OCC(CO)(CO)CO`, the call was inactive.
On to `OC(Cn1cncn1)(Cn1cncn1)c1ccc(F)cc1F`, for which the result was inactive.
Regarding `CC(C)CCCCCCOC(=O)C1CCCCC1C(=O)OCCCCCCC(C)C` (stereo not given), the result was inactive.
Take `Cc1nccn1-c1ccc(Sc2cccc(C3(C(N)=O)CCOCC3)c2)cc1`: the AC50 was 4.47 µM (active).
Consider `O=c1[nH]cnc2c1ncn2[C@H]1CC[C@@H](CO)O1`, for which the outcome was inactive.
Regarding `NC(=O)N1c2ccccc2C=Cc2ccccc21`, the compound was classed as inactive.
Turning to `CCCCN1C(=O)[C@@H]([C@H](O)C2CCCCC2)NC(=O)C12CCN(Cc1ccc(Oc3ccc(C(=O)O)cc3)cc1)CC2`, the AC50 is 3.66 µM (active).
On to `Cn1cc[nH]c1=S`, for which the call was inactive.
For the compound `NC(=O)NN=Cc1ccc([N+](=O)[O-])o1`, the call was inactive.
For `OCCOCCOCCO`, the compound was classed as inactive.
Consider `O=C1CN(N=Cc2ccc([N+](=O)[O-])o2)C(=O)N1`, for which the half-maximal activity concentration (AC50) is 80.7 µM (active).
In the case of `CC(C)c1nnc2ccc(-c3ocnc3-c3cc(F)ccc3F)cn12`, the AC50 is 80.1 µM (active).
As for `COS(C)(=O)=O`, the compound was classed as inactive.
For `COc1cc(C(C)C)c2c(c1)S(=O)(=O)N(COc1cc(=O)n3cccc(OCCN4CCCCC4)c3n1)C2=O`, the call was inactive.
For the compound `C=CCc1cc(S(=O)(=O)c2ccc(O)c(CC=C)c2)ccc1O`, the AC50 was 84.9 µM (active).
Take `C=CN1CCCC1=O`: the compound was classed as inactive.
The same measure, in the same setting: with `CCCCCCCCCCCCCCCCOS(=O)(=O)O` the entry was “inactive”; with `O=C(O)c1cccc(C(=O)O)c1`, “inactive”.
Consider `Cn1c(=O)c2[nH]cnc2n(C)c1=O`, for which the call was inactive.
For the compound `OC(CCl)CCl`, the compound was classed as inactive.
On to `CCc1ccc(O)c(C(C)(C)C)c1`, for which the call was inactive.
Same read-out and setting: with `Nc1ccn([C@@H]2O[C@H](CO)[C@@H](O)[C@@H]2O)c(=O)n1` the entry was “inactive”; with `CCOc1ccc2[nH]cc(C(=O)NCc3ccccc3)c(=O)c2n1`, “inactive”.
In the case of `CCCCCOC(C)=O`, the result was inactive.
On to `Cc1ncc([C@@H](CCCCCCc2ccc3c(n2)NCCC3)CC(=O)O)cn1`, for which the result was inactive.
Still for that read-out and setting: in the case of `CC(=O)c1ccccc1` it was “inactive”.

Source of the values: PubChem BioAssay (EPA / NIEHS).
